Test results published in PubChem BioAssay AID588342 (National Center for Advancing Translational Sciences (NCATS), 2011).
Screen size: about 360,000 compounds; about 25,000 (6.9%) were called active. About 9% were inconclusive and are not listed. The call rests on the fitted dose curve; in most records, active means well fitted inhibition curve with a large enough effect; inconclusive means small, poorly fitted or top-dose-only effect; inactive means flat fitted curve, though single readings scatter. Shown is part of a subset that was picked to be rich in actives. Entries that show only a call come without a potency.

What follows are compounds tested against Luciferin 4-monooxygenase (Photinus pyralis) (UniProt P08659) (assay: qHTS profiling assay for firefly luciferase inhibitor/activator using purifed enzyme and Km concentrations of substrates (counterscreen for miR-21 project)). Details: purified FLuc, luminescence inhibition; series mostly up to 57.5 µM.
Method in brief: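 Purified P. pyralis luciferase, 10 nM final, with Km-level 10 uM D-luciferin and 10 uM ATP in 50 mM Tris acetate pH 7.5, 10 mM Mg acetate, 0.01% Tween-20, 0.05% BSA; 6-point qHTS titration about 60 µM downward; luminescence read.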
Further: nearly all actives have a fitted effect of over 55% in size.
Potency means the concentration at half of the fitted maximal effect.

Luciferin 4-monooxygenase (Photinus pyralis), sequence (P08659 whole entry, looked up): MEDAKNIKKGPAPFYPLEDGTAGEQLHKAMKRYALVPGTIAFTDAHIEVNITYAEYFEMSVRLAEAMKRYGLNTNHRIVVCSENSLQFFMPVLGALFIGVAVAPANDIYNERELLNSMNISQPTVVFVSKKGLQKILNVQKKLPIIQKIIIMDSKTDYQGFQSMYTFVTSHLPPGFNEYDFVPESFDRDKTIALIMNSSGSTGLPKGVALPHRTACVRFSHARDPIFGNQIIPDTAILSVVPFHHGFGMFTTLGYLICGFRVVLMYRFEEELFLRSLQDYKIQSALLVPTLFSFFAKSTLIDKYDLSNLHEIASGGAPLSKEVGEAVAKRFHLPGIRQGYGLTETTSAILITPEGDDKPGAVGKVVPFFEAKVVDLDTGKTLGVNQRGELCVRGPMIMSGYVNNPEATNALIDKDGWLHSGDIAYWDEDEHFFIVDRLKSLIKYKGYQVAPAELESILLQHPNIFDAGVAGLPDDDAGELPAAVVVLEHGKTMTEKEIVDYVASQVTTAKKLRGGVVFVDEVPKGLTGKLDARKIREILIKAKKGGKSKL

SMILES | Potency
Cc1cc(NC(=O)COc2ccccc2C#N)no1 | 12 µM (active)
Cc1ccc(NC(=O)CC2S/C(=N/N=C3\CCCc4ccccc43)NC2=O)cc1 (centres undefined) | inactive
O=C(NCCOc1ccccc1)c1ccccc1 | 4.78 µM (active)
COc1ccc(-c2cc(C(F)(F)F)nc(SCC(=O)N(C)Cc3ccccc3)n2)cc1OC | inactive
Cc1nn(C)cc1/C=N/NC(=O)c1sc2ccccc2c1Cl | 26.9 µM (active)
O=C(Nc1ccc(-c2ccc3nncn3n2)cc1)C1CCCCC1 | 26.9 µM (active)
O=C(c1cn(-c2ccccc2)nc1-c1cccnc1)N1CCN(S(=O)(=O)c2ccccc2F)CC1 | inactive
Cc1ccc(C)c(Cn2c(C(=O)O)c(CNCc3cccs3)c3ccccc32)c1 | inactive
Cc1cc(N=Nc2ccc3ccccc3c2)ccc1O | 1.35 µM (active)
COc1ccc(N2C(=O)CS(=O)(=O)C23C(=O)N(Cc2ccc(C)cc2)c2ccccc23)cc1Cl (centres undefined) | inactive
Cc1cc(Cl)c2oc(C(=O)N(C)C(C)c3ccccn3)c(C)c2c1 (centres undefined) | 19 µM (active)
CCn1cc(C(=O)NCc2ccc(OC)cc2OC)c(=O)c2ccc(C)nc21 | inactive
CCC(C)C(N=C1NS(=O)(=O)c2ccccc21)C(=O)N1CCC(C)CC1 (centres undefined) | inactive
Cc1cc(S(=O)(=O)N2CCOCC2)ccc1OCC(=O)N1CCOCC1 | inactive
CCOc1cc(CN2CCN(C(=O)CC(C)C)CC2)ccc1OC | inactive
O=C(Nc1ccccc1)Nc1nc2ccccc2s1 | 0.849 µM (active)
Cn1c2ccccc2c(=O)c2c(=O)n(Cc3ccco3)c(COc3ccccc3)nc21 | inactive
O=C(NCc1cccs1)C1CCN(S(=O)(=O)c2ccc(Cl)cc2)CC1 | inactive
COc1cccc(N(CC(=O)Nc2cccc(F)c2)S(C)(=O)=O)c1 | inactive
O=C(NCCc1cccc(F)c1)C1CCCN(c2nc3ccccc3s2)C1 (centres undefined) | inactive
Cc1ccc(-c2onc(C)c2C)cc1S(=O)(=O)Nc1ccccn1 | inactive
COc1cc(OC)c(NC(=O)c2nc(-c3ccncc3)no2)cc1Cl | inactive

SMILES | Potency
Cc1cccc(OCCSc2nc3ccc(NC(=O)COc4ccccc4C)cc3s2)c1 | inactive
CCn1c2ccccc2c2cc(CN3CCN(Cc4cccc(Cl)c4)CC3)ccc21 | inactive
Cc1ccc(Cl)cc1NC(=O)CSc1nc2ccccc2nc1Cc1ccccc1 | inactive
Cc1nc2sc(C)c(C)n2c(=O)c1S(=O)(=O)NCCc1ccc(Cl)cc1 | inactive
CCN(CC)Cc1cc(C(C)=O)ccc1O | inactive
O=C(Nc1ccccc1)Nc1ccccc1C(=O)NCc1ccco1 | 15.1 µM (active)
Cc1ccc(SCCC(=O)NCc2ccccn2)cc1 | inactive
CN(CC(=O)NCCc1ccc(F)cc1)CC(=O)Nc1ccc(F)c(F)c1F | inactive
COc1ccc(NC(=O)CSc2nnc(-c3nnn(-c4ccc(F)cc4)c3C)o2)cc1 | inactive
O=C(N/N=C/c1c[nH]c2ccccc12)c1ccccc1O | 6.01 µM (active)
COc1ccc(NC(=O)Cn2cc(C(=O)c3ccncc3)c(=O)c3cc(C)ccc32)cc1Cl | inactive
CNC(=O)c1nnn(-c2ccccc2)c1C(=O)NC | inactive
COc1cccc(-n2ccn(CC(=O)NCc3ccc(C)cc3)c(=O)c2=O)c1 | inactive
COc1cc(NC(=O)c2nn(-c3ccc(C)cc3)c(=O)c3c2c2ccccc2n3C)cc(OC)c1OC | inactive
O=C(c1cc(COc2ccc(F)cc2F)on1)N1CCOCC1 | 16.9 µM (active)
Cc1ccc(COC(=O)CN2C(=O)NC3(CCCC3)C2=O)cc1 | inactive
O=C1NNC(c2ccccc2)=N/C1=C\c1ccc(Cl)cc1 | inactive
COc1ccc(-c2nc3n(c2Br)CCC3)cc1 | 7.57 µM (active)
O=C(Nc1ccn(Cc2ccccc2)n1)c1n[nH]c([N+](=O)[O-])c1Cl | 0.849 µM (active)
O=S(=O)(N1CCCCC1)N1CCNCC1 | inactive
O=C(c1cnn(-c2ccc(F)cc2)c1-n1cccc1)N1CCN(c2ccc(F)cc2)CC1 | inactive
O=C(CCS(=O)(=O)c1cc(Br)cc2c1N(C(=O)C1CC1)CC2)Nc1ccc(Br)cc1F | inactive

SMILES | Potency
CCCCNC(=O)Cn1nc(C)c(S(=O)(=O)N2CCOCC2)c1C | inactive
CCCSc1nc2[nH]ncc2c(=O)[nH]1 | inactive
CCOC(=O)C1CCC(CN(Cc2ccc(OC)cc2)S(=O)(=O)c2ccc(F)c(C(=O)Nc3cc(C)ccc3C)c2)CC1 (centres undefined) | inactive
COc1ccc(-c2nnc3ccc(SCc4ccccc4)nn23)cc1 | inactive
COc1ccc(OC)c2sc(N3CCN(C(=O)C4COc5ccccc5O4)CC3)nc12 (centres undefined) | inactive
CCOc1cccc(/C=N/NC(=S)NCCN2CCOCC2)c1O | inactive
CC(C)Cc1cc(C(=O)NCCc2ccccc2)no1 | 10.7 µM (active)
O=C(Nc1ccon1)c1nc[nH]c1C(=O)NCc1ccccc1 | inactive
COC(=O)CNC(=O)c1cc(-c2ccncc2)nc2ccccc12 | inactive
O=C(CNC(=O)c1ccccc1)NCC(=O)OCC(=O)c1ccccc1 | inactive
COc1ccc(NS(=O)(=O)c2cc3c(cc2C)N(C(C)=O)CCO3)cc1 | inactive
CCOc1ccccc1NC(=O)Cn1c(=O)n(-c2cccc(C)c2)c(=O)c2c1c1cc(OC)ccc1n2C | inactive
O=C(CN1CCCCCC1)Nc1ccc(Cl)cc1F | inactive
Cc1ccc(Nc2nc3ccccc3nc2-n2nc(C)cc2C)c(Cl)c1 | inactive
Cc1nc2ccccc2c(=O)n1NC(=O)c1ccc(Cl)c([N+](=O)[O-])c1 | inactive
CCc1nc2onc(C)c2c(=O)n1CC(=O)O | inactive
N/C(=N\OC(=O)N1c2ccccc2Sc2ccccc21)c1ccc(Br)cc1 | inactive
CSc1ncc(C(=O)NCc2ccccc2Cl)c(C(F)(F)F)n1 | inactive
CCCS(=O)(=O)N1CCC(n2c(C(F)(F)F)nc3cccnc32)CC1 | inactive
COc1ccc(C2/C(=C(/O)c3ccccc3)C(=O)C(=O)N2C)c(OC)c1 (centres undefined) | inactive
